# Results as given in PubChem BioAssay AID624494 (National Center for Advancing Translational Sciences (NCATS), 2012).
# Calls of active or inactive are those of the source.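 How the source made its calls: active means D2 binding constant Ki of 1000 nM or lower when displacing the radioligand; inactive means the rest.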
# Target: D(2) dopamine receptor (Homo sapiens) (UniProt P14416)
# Experiment: HTS Assay for Allosteric Antagonists of the Human D2 Dopamine Receptor: SAR in D2 Binding Assay
# Conditions: D2 radioligand binding, methylspiperone displacement
# Source text: Dopamine receptors (DARs) are involved in the etiology and/or therapy of a number of neuropsychiatric and endocrine disorders. For instance, all receptor-based antiparkinsonian drugs work via stimulating the D2 DAR subtype whereas all FDA-approved antipsychotic agents are antagonists of this receptor. […] There are three different types of allosteric modulators that we are seeking, two of which will stimulate or augment receptor signaling, allosteric agonists and potentiators, while the third, allosteric antagonists, will attenuate receptor signaling. The present primary screening assay measures compound antagonism after an EC80 addition of dopamine by tracking calcium flux in a […], inducible Hek293 Trex D2 cell line. This assay measures activity of the leads in the D2 radioligand binding assay. NIH Chemical Genomics Center [NCGC] NIH Molecular Libraries Probe Centers Network [MLPCN] MLPCN Grant: NS0676421 Assay Submitter (PI): David Sibley
# Radioligand displacement assay will be done to determine if the lead compounds are allosteric or orthosteric in nature, for interaction with the D2 receptor. Compounds will be evaluated for their ability to displace binding of methylspiperone.
# D(2) dopamine receptor (Homo sapiens), sequence (P14416 whole entry, looked up): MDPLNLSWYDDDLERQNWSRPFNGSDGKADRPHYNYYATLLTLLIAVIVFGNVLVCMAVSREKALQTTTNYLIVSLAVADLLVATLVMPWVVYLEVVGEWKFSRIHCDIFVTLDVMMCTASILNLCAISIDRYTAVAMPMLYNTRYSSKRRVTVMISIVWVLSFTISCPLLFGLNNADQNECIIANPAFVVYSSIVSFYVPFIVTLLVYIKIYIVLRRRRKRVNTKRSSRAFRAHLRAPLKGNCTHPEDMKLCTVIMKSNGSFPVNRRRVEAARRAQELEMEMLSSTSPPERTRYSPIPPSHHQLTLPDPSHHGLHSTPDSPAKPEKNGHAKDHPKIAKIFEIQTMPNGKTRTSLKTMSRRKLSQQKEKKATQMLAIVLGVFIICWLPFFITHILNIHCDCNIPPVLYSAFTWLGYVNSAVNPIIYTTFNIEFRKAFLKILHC
row,Structure (SMILES),Ki
1,CN1C(=O)c2ccccc2[S@](=O)c2ccc(C(=O)NCCc3cccs3)cc21,100 nM (active)
